Experimental findings from PubChem BioAssay AID651800 (The Scripps Research Institute Molecular Screening Center, 2012) are described below.

Screen size: about 360,000 compounds; about 1,300 (0.36%) were called active. No stated cut-off is given here; in the data, active means inhibition above about 19%; inactive means the rest. Shown is part of a subset that was picked to be rich in actives.

This test has as its system T-cell receptor (TCR). Kind of test: small molecules blocking TCR binding to CD3 – biochemical, fluorescence, TAMRA-labeled TCR probe, primary screen (AID 651800).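 Further: recombinant mutant TCR 2C K166C tagged with TAMRA read by polarization; 0% = receptor in buffer alone and 100% = receptor with positive control.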 Particulars: at 9.4 µM, stronger effect = higher value.
Broadly, the inhibition is the relative decrease from the control value, in per cent. For `CC/C(=N\NC(=O)c1ccccc1O)c1c(O)n(Cc2ccccc2)c(=O)[nH]c1=O`, the inhibition was 28.9% (active).

As to `CCCCn1c(O)c(C(CC)=NCc2ccco2)c(=O)[nH]c1=O`, the inhibition is -3.64% (inactive).

For `CCCCCCN=C(CC)c1c(O)n(CCCC)c(=O)[nH]c1=O`, the inhibition was 0.66% (inactive).

As to `Cc1ccc(N(C)C(=O)Oc2cccc3ccc(C)nc23)cc1`, the inhibition is 1.25% (inactive).

For the compound `COc1ccc(NC(=O)c2cn(CCC#N)nc2-c2ccc([N+](=O)[O-])cc2)cc1`, the inhibition was 6.55% (inactive).
